# Measured values taken from PubChem BioAssay AID1259319 (Sanford-Burnham Center for Chemical Genomics, 2017).
# Hit rate of the full screen: of about 3,000 compounds, about 1,800 (60%) were called active.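 Rule for the calls: active = activation at or above a set limit, or at least 3 SD above the negative control mean; inactive = the rest.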 The set was probably picked from earlier hits. The list is a sample of the results.
# Target: Nuclear receptor subfamily 1 group D member 1 (Homo sapiens) (UniProt P20393)
# Experiment: Rev-erbα–DNA interaction modulation, retest – biochemical, FITC-DNA, fluorescence polarization, single point, confirmation (AID 1259319);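 note: 0% = 35 nM protein with DMSO and 100% = 750 nM protein high control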
# Details: Rev-erb alpha FITC-DNA binding, 90 min, at 25 µM, active compounds read high
# Nuclear receptor subfamily 1 group D member 1 (Homo sapiens), sequence (P20393 whole entry, looked up): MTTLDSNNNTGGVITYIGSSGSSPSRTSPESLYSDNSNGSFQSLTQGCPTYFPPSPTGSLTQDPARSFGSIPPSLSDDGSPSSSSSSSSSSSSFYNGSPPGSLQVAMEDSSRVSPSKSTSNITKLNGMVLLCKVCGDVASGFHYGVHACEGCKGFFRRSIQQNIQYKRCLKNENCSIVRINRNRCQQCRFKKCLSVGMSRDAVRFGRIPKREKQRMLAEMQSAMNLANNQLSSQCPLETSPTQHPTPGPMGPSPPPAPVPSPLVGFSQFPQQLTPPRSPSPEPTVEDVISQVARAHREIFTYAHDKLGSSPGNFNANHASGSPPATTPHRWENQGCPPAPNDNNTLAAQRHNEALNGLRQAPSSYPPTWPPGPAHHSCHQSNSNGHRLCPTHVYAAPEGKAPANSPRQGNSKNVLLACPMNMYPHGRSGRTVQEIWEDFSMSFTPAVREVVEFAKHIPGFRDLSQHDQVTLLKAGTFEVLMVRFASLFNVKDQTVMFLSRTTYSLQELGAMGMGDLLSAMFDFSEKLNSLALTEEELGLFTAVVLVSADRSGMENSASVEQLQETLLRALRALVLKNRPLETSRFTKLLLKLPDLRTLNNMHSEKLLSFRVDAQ
row,Compound,activation
1,Cn1c(=O)n(C)c2cc(/C=N/NC(=O)c3cccc(Br)c3)ccc21,8.29% (inactive)
2,COc1ccc(Cc2nnc(NC(=O)c3ccc(OC)cc3OC)s2)cc1,9.03% (inactive)
3,CCOc1ccc2nc(Cl)c(C3CC(c4ccccc4)=NN3C(=O)c3cccs3)cc2c1 (stereo unspecified),-0.503% (inactive)
4,COc1ccc2sc(-c3ccc(S(C)(=O)=O)cc3)c(-c3ccc(C(N)=O)cc3)c2c1,5.94% (inactive)
5,C=CCn1c(=NC(=O)c2cccs2)sc2cc(NC(C)=O)ccc21,33.8% (active)
6,CCOC(=O)c1ccc(NC(=O)c2c(NCc3ccccc3)[nH]c(=O)[nH]c2=O)cc1,1.79% (inactive)
7,Cc1cc(/C=C(/C#N)C(=O)Nc2ccc(Cl)cc2)c(C)n1-c1cccnc1,53.9% (active)
8,CCOc1cccc(NC(=O)Cn2nc(-c3ccc4c(c3)OCCO4)ccc2=O)c1,15.3% (inactive)
9,Cc1cccc(N(CC(=O)Nc2ccc(-c3nc4ccc(C)cc4s3)cc2)S(C)(=O)=O)c1,22.1% (active)
10,Cc1cc(C)c(/C=C2\C(=O)Nc3ccccc32)[nH]1,32.5% (active)
11,Cc1nc2nc(SCC(=O)c3ccccc3)[nH]c2cc1Br,45% (active)
12,CC1(C)CC2CC(C)(CN2c2ncnc3ccc(Br)cc23)C1 (stereo unspecified),14% (inactive)
13,CCOC(=O)c1ccc(NC(=S)N2CCN(c3ccccn3)CC2)cc1,12.8% (inactive)
14,CCC(C)C1(C2CCCC2)NC(=O)NC1=O (stereo unspecified),-1.67% (inactive)
15,Cc1cc(C(C)(C)C)n2nc(C)c(-c3ccccc3)c2n1,4.3% (inactive)
16,c1ccc(-c2cc(-c3nnc4sc(-c5ccccn5)nn34)[nH]n2)cc1,26.1% (active)
17,CC(C)C(C)NC(=O)COc1nc2ccccc2nc1N(C)C1CCCCC1 (stereo unspecified),7.89% (inactive)
18,Cc1sc2ncnc(N3CCC(C(=O)Nc4nc5ccc(Cl)cc5s4)CC3)c2c1C,51% (active)
19,CN(C)c1ccc(/C=C2\NC(=S)N(Cc3ccccc3)C2=O)cc1,37.3% (active)
20,CCOc1cc(-c2cc(-c3ccc(OC)cc3)nc(N)c2C#N)ccc1O,13.9% (inactive)
21,Cc1ccc(-n2c(SCC(=O)NCCC3=CCCCC3)nc3n[nH]c(C)c3c2=N)cc1Cl,14.5% (inactive)
22,CCN1/C(=C\c2ccc3ccccc3[n+]2CC)Sc2cc(C)ccc21,67.5% (active)
23,COC(=O)c1cccc(Cn2ccc3ccc(-c4ccc5ccn(C(=O)C6CCCCC6)c5c4)cc32)c1,43.5% (active)

row,Compound,activation
1,COc1ccc(CCNc2nc3ccc(C)cc3n3cnnc23)cc1OC,2.71% (inactive)
2,COC(=O)c1ccc(NC(=O)c2cc(Cl)ccc2OC)cc1,32.8% (active)
3,Cc1nc2cc(NC(=O)CSc3nc4c(C)cccc4cc3C#N)ccc2s1,85.3% (active)
4,COc1ccc(C(=O)Nc2cccc(NC(=O)c3ccc(OC)cc3OC)n2)c(OC)c1,4.36% (inactive)
5,Cc1cc(Br)ccc1NC(=O)c1sc2ncn(CC(=O)N3CCN(c4ccccn4)CC3)c(=O)c2c1C,37.6% (active)
6,COc1ccc(-c2nn(C)c(=O)c3ccccc23)cc1NC(=O)COc1ccccc1,33.9% (active)
7,COc1ccc(-c2nnc(SCC(=O)c3ccc4c(c3)OCCO4)o2)cc1,28.7% (active)
8,Cc1cc(=O)oc(C)c1C(=O)N1CCCCC1,-0.804% (inactive)
9,CCOc1ccc2cc(C#N)c(SCC(=O)OC)nc2c1,90.1% (active)
10,CCOc1nc(-c2ccc(OC)cc2)ccc1-c1noc(-c2cc(OC)c(OC)c(OC)c2)n1,22.3% (active)
11,Cc1ccc(S(=O)(=O)c2nnn3c2nc(N2CCN(c4ccccn4)CC2)c2ccccc23)cc1,65.4% (active)
12,O=c1cc(N2CCCCC2)c(-c2ccccc2)nn1Cc1cccc(F)c1,8.56% (inactive)
13,Cn1c(=NC(=O)c2ccc3c(c2)OCCO3)sc2cc(S(C)(=O)=O)ccc21,12.7% (inactive)
14,O=C(COC(=O)c1cccc(Br)c1)Nc1cccc2c1C(=O)c1ccccc1C2=O,18.5% (active)
15,CN1/C(=C\C=C2\N=C(c3ccc(F)cc3)OC2=O)C(C)(C)c2ccccc21,5.84% (inactive)
16,CC(=O)c1ccc(S(=O)(=O)N2CCN(c3nc4c(C)c(C)ccc4cc3C#N)CC2)cc1,181% (active)
17,Cc1ccc(NS(=O)(=O)c2cc3c(cc2Br)NC(=O)CO3)cc1C,5.15% (inactive)
18,CC(C)OCCCNC(=O)CN1C(=O)/C(=C/c2ccccc2F)Oc2ccccc21,-0.363% (inactive)
19,Cc1nc(N2CCN(c3ccccn3)CC2)c2c(C)c(C(=O)Nc3ccc(F)c(Cl)c3)sc2n1,17.3% (inactive)
20,COc1ccc(CCNC(=O)CSc2nc(-c3ccc(OC)c(OC)c3)ccc2C#N)cc1,37% (active)
21,O=C(CCn1c(=S)[nH]c2cc3c(cc2c1=O)OCO3)NCc1ccc(Cl)cc1,9.29% (inactive)
22,Cc1ccc(C(=O)Nc2nnc(-c3cccs3)s2)cc1C,-3.7% (inactive)
23,Cc1cccc(Nc2nc3c(S(=O)(=O)c4ccccc4)nnn3c3ccccc23)c1C,15.8% (inactive)

row,Compound,activation
1,COc1ccc2[nH]c(C(=O)Nc3ccccc3Cl)cc2c1,30.5% (active)
2,COc1ccc(-n2nc3c(N4CCC(C(=O)NCc5ccccc5)CC4)nnc(C)c3c2C)cc1,32.9% (active)
3,CC1(C)Cc2nc3sc4c(SCC(=O)NC(c5ccccc5)c5ccccc5)ncnc4c3cc2CO1,138% (active)
4,CC(=O)c1cc(C#N)c(SCC(=O)Nc2nccs2)nc1C,29% (active)
5,c1ccc(CSc2ncnc3c2sc2nc(N4CCOCC4)c4c(c23)CCCC4)cc1,93.6% (active)
6,COc1ccc(-n2ncc3c(N4CCc5ccccc54)ncnc32)cc1,40.6% (active)
7,C[n+]1ccc(/C=C/c2c[nH]c3ccccc23)cc1,136% (active)
8,O=C(Nc1nnc(-c2ccccc2F)s1)c1ccccc1F,25.2% (active)
9,Cc1cc(C)c2nc(SCC(=O)N(C)C3CCS(=O)(=O)C3)cc(C)c2c1 (stereo unspecified),34.9% (active)
10,CCc1ccc2c(c1)cc(CN(C(=S)Nc1ccccc1Cl)C1CC1)c1nnnn12,2.01% (inactive)
11,CSc1ccc(-c2c(C#N)c(N)nc3c2c(C)nn3-c2ccccc2)cc1,7.01% (inactive)
12,c1ccc2c(-c3nn4nnnc4c4ccccc34)cccc2c1,29.3% (active)
13,Oc1ccc2ccc3cccc[n+]3c2c1,41.7% (active)
14,COCc1cc(C)nc(SCC(=O)Nc2cccc(C)c2)c1C#N,-4.78% (inactive)
15,O=C(COc1ncnc2c(Cl)cc(Cl)cc12)N1CCN(S(=O)(=O)c2ccccc2)CC1,14.4% (inactive)
16,COc1ccc(-c2c(C)cc3oc(=O)cc(-c4ccccc4)c3c2C)cc1C=O,8.9% (inactive)
17,COc1cc2c(cc1NC(=O)CN1CCN(S(=O)(=O)c3ccc(F)cc3)CC1)oc1ccccc12,3.46% (inactive)
18,Fc1ccc(CNc2nc3ccccc3n3nnnc23)cc1,27% (active)
19,CCn1c(SCC(=O)Nc2cccc(F)c2)nnc1-c1cc2cc(Br)ccc2o1,26.2% (active)
20,CCOC(=O)c1sc(NC(=O)CCN2CCOCC2)c(C(=O)OCC)c1C,5.98% (inactive)
21,COc1cc(OC)c(N2CC(C(=O)Nc3cc(Cl)ccc3N3CCOCC3)CC2=O)cc1Cl (stereo unspecified),1.79% (inactive)
22,COc1ccc(CNC(=O)c2nnn(CC(=O)Nc3cc(C)cc(C)c3)c2N)cc1,21.9% (active)
23,COCCCNc1nc2c(-c3cccc(C)c3)nnn2c2ccc(Cl)cc12,28.8% (active)

row,Compound,activation
1,CCN(CC)c1ccc2cc(C(N)=O)/c(=N\NC(=O)c3ccncc3)oc2c1,25.4% (active)
2,CCOC(=O)c1ccc(NC(=S)Nc2cc(C)cc(C)n2)cc1,4.33% (inactive)
3,COc1ccc(-c2csc3ncnc(N4CCN(S(=O)(=O)c5ccccc5C#N)CC4)c23)cc1,14.6% (inactive)
4,Cc1cc(C)c2c(-c3ccc(F)cc3)c(C#N)c(=O)n(C)c2n1,24.5% (active)
5,CCOc1cccc(C(=O)Nc2nnc(-c3cccs3)s2)c1,-1.11% (inactive)
6,Cc1cc(NC(=O)CSc2nc3cc(Cl)ccc3c(=O)n2Cc2ccco2)no1,16.1% (inactive)
7,Cc1nonc1NC(=O)CSc1nc2ccccc2cc1C#N,39.8% (active)
8,Cc1nc(SCC(=O)Nc2cc(C)on2)c2c3c(sc2n1)CCCC3,43.7% (active)
9,Cc1c(-c2ccccc2)nc(N)c(C#N)c1-c1cccs1,16.4% (inactive)
10,O=C1CCCC2=C1C(c1ccccc1)n1c(s/c(=C/c3cccc(F)c3)c1=O)=N2 (stereo unspecified),30% (active)
11,CCC(C(=O)NC1CCCC1)N(C(=O)c1snc(C(N)=O)c1N)c1ccc2c(c1)OCCO2 (stereo unspecified),20.2% (active)
12,N#Cc1ccccc1Sc1ccccc1C(=O)OCC(=O)NC1CCCCC1,35.9% (active)
13,COc1ccc(C)cc1Nc1nc(C)nc2c1oc1ccccc12,28.2% (active)
14,CCOC(=O)c1c(C)oc2cc(Br)c(OCC(N)=O)cc12,40.3% (active)
15,Cc1nc2nc(SCC(=O)Nc3cccc(F)c3)[nH]c2cc1Br,20% (active)
16,S=c1nccc(-c2cc(Cl)sc2Cl)[nH]1,36.6% (active)
17,COc1cc(OC)cc(-c2c(C#Cc3ccsc3)c3cc(-c4ccc(SC)cc4)ccc3n2C)c1,32.1% (active)
18,CS(=O)(=O)c1ccc2nc(NC(=O)c3ccc(N4CCCC4=O)cc3)sc2c1,18.3% (active)
19,COC(=O)c1sc(NC(=O)c2ccc(OC)cc2OC)nc1C,24.1% (active)
20,Cc1ccc(S(=O)(=O)c2c[nH]c3ccc(Cl)cc3c2=O)cc1,137% (active)
21,CN1C(=O)c2ccc(C(=O)Nc3ccc(Br)cn3)cc2C1=O,30.1% (active)
22,Fc1c(F)c(C(F)(F)F)c(F)c(F)c1N1CCN(c2ccc3nnc(C(F)(F)F)n3n2)CC1,40% (active)
